For eight compounds, outcome and AC50 results are on record in PubChem BioAssay (EPA / NIEHS).

Values joined by “and” are separate entries in the source; they are usually repeats but may differ in a detail not shown here. Identical values can stand only once. Records with an inconclusive call do not appear. Some compounds were tested as several samples or in several runs, with calls that do not always agree. Active and inactive are the calls of the source. The calls were made as follows, unless noted: active = hit-call score of the fitted dose curve at least 0.9, where 1 is the maximum; inactive = score below 0.9.

Assay [1] addresses Transcriptional activator Myb (Homo sapiens) (UniProt P10242). The experiment in a line: ATG_Myb_CIS: Attagene CIS-FACTORIAL HepG2 Assay for human Myeloblastosis (Myb) Proto-Oncogene Transcription Factor (AID 2282986). The note with it: HepG2 Attagene CIS-FACTORIAL Myb reporter transcription; actives raise or lower the signal. The procedure, abridged:
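Fluorescence signals from capillary electrophoresis of RT-PCR-amplified reporter cDNA give the read-out. Cells: HepG2 transfected with multiple cis-regulated reporter units. Exposure lasts 24 hours; DMSO defines baseline for gain or loss of signal.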

The target in assay [2] is Nuclear respiratory factor 1 (Homo sapiens) (UniProt Q16656). The experiment in a line: ATG_NRF1_CIS: Attagene CIS-FACTORIAL HepG2 Assay for human Nuclear Respiratory Factor 1 (NRF1) Orphan Gene (AID 2282987). Particulars: HepG2 NRF1 cis-element reporter, Attagene multiplex; actives raise or lower the signal. The procedure, abridged:
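Transcriptional reporter readout, one component of a 52-endpoint multiplexed HepG2 panel. Exposure 24 h; mRNA detected via RT-PCR and fluorescent capillary electrophoresis; fitting in both directions against DMSO.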

The nature of assay [3]: ATG_NFI_CIS: Attagene CIS-FACTORIAL HepG2 Assay for human Nuclear Factor I (NFI) (AID 2282989). The note with it: HepG2 cis-regulatory reporter, NFI response element transcription; actives raise or lower the signal. The method in brief: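 Transfected HepG2 liver cells, exposed 24 h, supplied total RNA for oligo(dT) reverse transcription and reporter-specific PCR. Labelled, HpaI-cut fragments were sized by capillary electrophoresis; DMSO set the baseline for bidirectional fitting.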

The target in assay [4] is Myc proto-oncogene protein (Homo sapiens) (UniProt P01106). The experiment in a line: ATG_Myc_CIS: Attagene CIS-FACTORIAL HepG2 Assay for human Myelocytomatosis (Myc) Proto-Oncogene Transcription Factor (AID 2282990). The note with it: HepG2, Attagene cis-reporter transcription factor activity; actives raise or lower the signal. The method in brief:
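DMSO-normalised, bidirectionally fitted reporter mRNA signal. HepG2 cells transfected with cis reporter constructs, treated 24 h; transcripts detected by RT-PCR, 6-FAM primer extension and CE.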

Assay [5] in a line: ATG_NF_kB_CIS: Attagene CIS-FACTORIAL HepG2 Assay for human Nuclear Factor Kappa B (NF-kB) (AID 2282991). Particulars: HepG2 Attagene cis-factorial NF-kB reporter mRNA; actives raise or lower the signal. The procedure, abridged: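 HepG2, transient multi-reporter transfection, cis promoter elements (endogenous TFs). 24 h exposure. Total RNA → RT → PCR → 6-FAM label → HpaI → CE. Gain/loss vs DMSO.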

The nature of assay [6]: ATG_NRF2_ARE_CIS: Attagene CIS-FACTORIAL HepG2 Assay for human Nuclear Factor Erythroid 2 Related Factor 2 (NFR2) response to Antioxidant Response Elements (ARE) (AID 2282992).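 As to AC50: reporter mRNA level measured by RT-PCR and capillary electrophoresis fluorescence.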 The note with it: HepG2 Attagene ARE/NRF2 reporter, transcription factor activity; actives raise or lower the signal. The method in brief:
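Multiplexed reporter mRNA profiling in HepG2 after a 24 h chemical exposure. Curves fitted in both directions relative to DMSO negative control.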

Assay [7] is described as follows: ATG_Oct_MLP_CIS: Attagene CIS-FACTORIAL HepG2 Assay for human Octamer-Binding Transcription Factor (Oct) (AID 2282993). The note with it: HepG2 Attagene cis-factorial Oct reporter, mRNA; actives raise or lower the signal. The method in brief: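 Using HepG2 cells bearing transfected cis-reporter constructs, mRNA induction was read after 24 h by fluorescent RT-PCR and capillary electrophoresis, with DMSO defining baseline for gain- or loss-of-signal fits.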

Assay [8] in a line: BSK_3C_TissueFactor: BioMAP Diversity Plus: 3C Assay for Tissue Factor Biomarker Activity (AID 2282997). Particulars: BioMAP 3C HUVEC, tissue factor biomarker readout; actives raise or lower the signal. The procedure, abridged: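 Primary human umbilical vein endothelial cells in the 3C system were exposed to test chemical for 24 h, then Tissue Factor measured by ELISA. Activity was fitted bidirectionally against DMSO as negative control and baseline.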

Assay [9] is described as follows: BSK_3C_uPAR: BioMAP Diversity Plus: 3C Assay for Urokinase-type plasminogen activator receptor (uPAR) Biomarker Activity (AID 2282998). The note with it: BioMAP 3C HUVEC, uPAR biomarker ELISA; actives raise or lower the signal. The method in brief: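 In this endothelial cell-based assay, human umbilical vein primary cells were treated with chemicals and harvested at 24 h. uPAR was quantified using ELISA, with gains or losses fitted relative to DMSO controls.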
In general terms: An ELISA detects its analyte on a solid surface through an enzyme-linked reagent.

A short description of assay [10]: BSK_3C_VCAM1: BioMAP Diversity Plus: 3C Assay for Vascular cell adhesion molecule 1 (VCAM1) Biomarker Activity (AID 2282999). The note with it: BioMAP 3C HUVEC, VCAM1 ELISA, cytokine-stimulated; actives raise or lower the signal. The procedure, abridged:
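Human umbilical vein endothelial cells were dosed with compound for 24 h, after which cell-surface VCAM-1 was quantified by ELISA. Bidirectional curve fitting used DMSO as negative control and activity baseline.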

Assay [11] in a line: BSK_4H_Eotaxin3: BioMAP Diversity Plus: 4H Assay for Eotaxin 3 Biomarker Activity (AID 2283000).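 As to outcome: CCL26 protein level quantified by ELISA in parallel with SRB cytotoxicity check.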 Particulars: primary human endothelial cells (HUVEC); actives raise or lower the signal. The procedure, abridged:
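HUVEC, 24 h post-dose, ELISA for Eotaxin-3/CCL26. Gain or loss of signal fitted bidirectionally vs DMSO baseline.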

Assay [12] addresses human Peroxisome Proliferator-activated Receptor delta (PPARd), PPARD (gene 5467) (UniProt Q03181). The experiment in a line: ATG_PPARd_TRANS: Attagene TRANS-FACTORIAL HepG2 Assay for human Peroxisome Proliferator-activated Receptor delta (PPARd) (AID 2283002; active = hit-call score of the fitted dose curve at least 0.9, where 1 is the maximum). The method in brief:
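Measured quantity: GAL4-UAS reporter transcript induction in HepG2 after 24 h chemical dosing, with NR-Gal4 chimeras supplied by transient transfection. Detection by RT-PCR and capillary electrophoresis; upward fit against DMSO.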

Read-out in assay [13]: Intercellular Adhesion Molecule 1 (ICAM1), ICAM1 (gene 3383)
The experiment in a line: BSK_3C_ICAM1: BioMAP Diversity Plus: 3C Assay for Intercellular Adhesion Molecule 1 (ICAM1) Biomarker Activity (AID 2283003). The note with it: primary human endothelial cells (HUVEC); actives raise or lower the signal. The method in brief:
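Human vascular endothelial primary cells, 3C conditions, 24 h treatment. ICAM-1 by ELISA.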

Assay [14] can be described thus: BSK_3C_Proliferation: Cell Proliferation Assessment in the BioMAP Diversity Plus: 3C Assay (AID 2283006).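 As to AC50: potency may reflect either rise or fall in cell number versus DMSO.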 Particulars: primary human endothelial cells (HUVEC). The procedure, abridged:
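Proliferation of human vascular endothelial primary cells after 48 h dosing, quantified as SRB-stained protein at 560 nm relative to DMSO.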

Assay [15] deals with Peroxisome proliferator-activated receptor gamma (Homo sapiens) (UniProt P37231). The experiment in a line: ATG_PPARg_TRANS: Attagene TRANS-FACTORIAL HepG2 Assay for human Peroxisome Proliferator-activated Receptor-gamma (PPARg) (AID 2283007; active = hit-call score of the fitted dose curve at least 0.9, where 1 is the maximum). The procedure, abridged:
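Multiplexed reporter transcription units in HepG2, 24 h dosing, reporter transcripts quantified by fluorescent RT-PCR and capillary electrophoresis. Increase over DMSO scored.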

Assay [16] has as its target Cellular tumor antigen p53 (Homo sapiens) (UniProt P04637). The experiment in a line: ATG_p53_CIS: Attagene CIS-FACTORIAL HepG2 Assay for human p53 Transcription Factor (AID 2282994). The note with it: HepG2 p53 cis-element reporter, Attagene mRNA; actives raise or lower the signal. The procedure, abridged:
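Multiplexed reporter mRNA assay in human HepG2 liver cells; cis-regulated units report endogenous factor activity. Values come from bidirectional curve fitting against DMSO negative control after 24 h treatment.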

For assay [17], the target named is Retinoic acid receptor alpha (Homo sapiens) (UniProt P10276). The experiment in a line: ATG_RARa_TRANS: Attagene TRANS-FACTORIAL HepG2 Assay for human Retinoic Acid Receptor alpha (RARa) (AID 2283005; active = hit-call score of the fitted dose curve at least 0.9, where 1 is the maximum). The method in brief:
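HepG2 cells transiently transfected with multiple reporter units expressing chimeric RARα-GAL4 fusion, with GAL4-UAS-driven reporters. After 24 h compound exposure, reporter mRNA induction quantified by RT-PCR and capillary electrophoresis with fluorescent labeling; gain-of-signal fitted relative to DMSO control.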

Assay [18] addresses Nuclear receptor subfamily 1 group I member 2 (Homo sapiens) (UniProt O75469). The experiment in a line: ATG_PXR_TRANS: Attagene TRANS-FACTORIAL HepG2 Assay for human Pregnane X Receptor (PXR) (AID 2283008; active = hit-call score of the fitted dose curve at least 0.9, where 1 is the maximum). The method in brief: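 Measures mRNA induction of a GAL4-UAS-driven reporter in human HepG2 cells transiently expressing PXR fused to Gal4, following 24 h treatment. DMSO served as negative control and baseline.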

In assay [19] the target is human Retinoic Acid Receptor gamma (RARg), RARG (gene 5916) (UniProt P13631). The assay can be described thus: ATG_RARg_TRANS: Attagene TRANS-FACTORIAL HepG2 Assay for human Retinoic Acid Receptor gamma (RARg) (AID 2283009; active = hit-call score of the fitted dose curve at least 0.9, where 1 is the maximum). The method in brief: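 HepG2, RARg-GAL4 TRANS system, 24 h exposure; reporter mRNA by RT-PCR + CE fluorescence; increase over DMSO.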
human Retinoic Acid Receptor gamma (RARg), RARG (gene 5916), sequence (P13631 whole entry, looked up, the tested form may be a part): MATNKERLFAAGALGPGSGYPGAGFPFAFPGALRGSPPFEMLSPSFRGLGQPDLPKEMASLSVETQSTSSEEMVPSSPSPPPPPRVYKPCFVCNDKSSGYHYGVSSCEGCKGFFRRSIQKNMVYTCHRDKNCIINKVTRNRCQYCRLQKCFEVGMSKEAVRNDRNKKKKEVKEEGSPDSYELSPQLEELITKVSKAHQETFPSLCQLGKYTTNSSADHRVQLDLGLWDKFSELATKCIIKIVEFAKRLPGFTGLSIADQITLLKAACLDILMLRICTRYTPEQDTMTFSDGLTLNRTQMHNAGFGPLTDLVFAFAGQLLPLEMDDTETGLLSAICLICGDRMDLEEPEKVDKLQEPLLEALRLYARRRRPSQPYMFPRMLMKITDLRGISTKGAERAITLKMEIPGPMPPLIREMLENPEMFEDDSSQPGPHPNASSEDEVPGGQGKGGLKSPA
In assay [20] the target is human Peroxisome Proliferator-activated Receptor alpha (PPARa), PPARA (gene 5465) (UniProt Q07869). The experiment in a line: ATG_PPARa_TRANS: Attagene TRANS-FACTORIAL HepG2 Assay for human Peroxisome Proliferator-activated Receptor alpha (PPARa) (AID 2283001; active = hit-call score of the fitted dose curve at least 0.9, where 1 is the maximum). The method in brief: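 HepG2 cells transiently transfected with multiplexed GAL4-UAS reporter units and chimeric NR-Gal4 constructs were dosed for 24 h. Reporter mRNA was measured by RT-PCR with fluorescent labelling and capillary electrophoresis; gain of signal fitted against DMSO.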
human Peroxisome Proliferator-activated Receptor alpha (PPARa), PPARA (gene 5465), sequence (Q07869 whole entry, looked up, the tested form may be a part): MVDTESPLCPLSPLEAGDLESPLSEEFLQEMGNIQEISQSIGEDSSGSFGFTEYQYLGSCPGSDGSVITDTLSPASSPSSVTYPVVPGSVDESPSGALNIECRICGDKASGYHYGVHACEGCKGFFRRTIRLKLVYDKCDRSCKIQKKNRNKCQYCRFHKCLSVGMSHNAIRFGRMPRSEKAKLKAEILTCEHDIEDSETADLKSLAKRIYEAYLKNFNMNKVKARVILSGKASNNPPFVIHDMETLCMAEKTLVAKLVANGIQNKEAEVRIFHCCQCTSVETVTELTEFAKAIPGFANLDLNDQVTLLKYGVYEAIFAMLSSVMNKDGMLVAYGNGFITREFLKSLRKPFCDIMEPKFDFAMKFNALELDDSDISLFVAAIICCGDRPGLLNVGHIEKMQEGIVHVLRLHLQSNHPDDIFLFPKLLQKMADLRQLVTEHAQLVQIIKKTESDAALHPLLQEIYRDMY

Nuclear receptor subfamily 1 group I member 2 (Homo sapiens), sequence (O75469 whole entry, looked up, the tested form may be a part): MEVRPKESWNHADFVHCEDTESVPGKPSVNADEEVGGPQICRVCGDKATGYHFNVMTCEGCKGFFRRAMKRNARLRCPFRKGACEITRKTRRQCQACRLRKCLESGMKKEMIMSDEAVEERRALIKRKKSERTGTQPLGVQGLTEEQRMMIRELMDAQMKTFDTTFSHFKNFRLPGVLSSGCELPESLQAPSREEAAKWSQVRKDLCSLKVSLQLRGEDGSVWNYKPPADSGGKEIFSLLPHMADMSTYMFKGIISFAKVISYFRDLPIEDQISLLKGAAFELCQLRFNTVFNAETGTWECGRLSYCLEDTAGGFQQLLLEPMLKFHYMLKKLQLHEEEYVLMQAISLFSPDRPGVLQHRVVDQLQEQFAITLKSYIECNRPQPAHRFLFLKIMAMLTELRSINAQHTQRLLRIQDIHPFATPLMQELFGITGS
Cellular tumor antigen p53 (Homo sapiens), sequence (P04637 whole entry, looked up): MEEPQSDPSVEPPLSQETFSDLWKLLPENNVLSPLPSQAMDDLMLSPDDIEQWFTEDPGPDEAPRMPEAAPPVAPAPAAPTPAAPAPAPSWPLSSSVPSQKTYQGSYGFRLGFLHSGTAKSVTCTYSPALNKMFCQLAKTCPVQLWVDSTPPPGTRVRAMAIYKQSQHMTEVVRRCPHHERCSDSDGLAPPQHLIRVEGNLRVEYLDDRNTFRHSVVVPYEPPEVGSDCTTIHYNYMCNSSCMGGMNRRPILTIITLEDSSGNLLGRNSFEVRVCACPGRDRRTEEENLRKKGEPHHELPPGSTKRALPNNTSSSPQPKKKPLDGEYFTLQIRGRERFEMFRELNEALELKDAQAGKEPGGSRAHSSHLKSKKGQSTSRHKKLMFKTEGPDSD
human Peroxisome Proliferator-activated Receptor delta (PPARd), PPARD (gene 5467), sequence (Q03181 whole entry, looked up, the tested form may be a part): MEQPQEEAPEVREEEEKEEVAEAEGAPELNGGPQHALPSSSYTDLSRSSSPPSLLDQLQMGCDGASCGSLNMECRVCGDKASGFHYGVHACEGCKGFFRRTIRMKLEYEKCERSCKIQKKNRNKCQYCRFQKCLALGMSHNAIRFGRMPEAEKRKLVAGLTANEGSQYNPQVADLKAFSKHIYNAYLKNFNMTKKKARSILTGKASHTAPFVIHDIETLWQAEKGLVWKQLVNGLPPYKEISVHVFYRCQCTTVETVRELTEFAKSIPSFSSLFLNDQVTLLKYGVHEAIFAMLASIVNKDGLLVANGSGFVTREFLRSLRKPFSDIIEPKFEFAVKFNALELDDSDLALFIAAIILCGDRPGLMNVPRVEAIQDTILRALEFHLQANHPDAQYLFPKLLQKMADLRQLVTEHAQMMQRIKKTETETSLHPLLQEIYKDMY
Nuclear respiratory factor 1 (Homo sapiens), sequence (Q16656 whole entry, looked up): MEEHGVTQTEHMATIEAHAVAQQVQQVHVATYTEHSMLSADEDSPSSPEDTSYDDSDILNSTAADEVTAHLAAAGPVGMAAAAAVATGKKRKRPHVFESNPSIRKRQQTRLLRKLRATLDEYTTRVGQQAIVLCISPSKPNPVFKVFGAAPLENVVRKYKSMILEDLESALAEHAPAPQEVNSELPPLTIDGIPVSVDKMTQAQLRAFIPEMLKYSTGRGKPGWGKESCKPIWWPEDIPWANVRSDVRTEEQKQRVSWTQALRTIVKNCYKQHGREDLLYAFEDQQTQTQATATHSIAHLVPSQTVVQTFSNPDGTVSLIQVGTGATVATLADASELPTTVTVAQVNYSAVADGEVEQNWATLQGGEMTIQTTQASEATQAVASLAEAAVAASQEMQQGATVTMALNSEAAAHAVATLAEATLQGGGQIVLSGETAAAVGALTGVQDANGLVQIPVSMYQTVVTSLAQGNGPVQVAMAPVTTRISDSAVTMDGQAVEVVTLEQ
Peroxisome proliferator-activated receptor gamma (Homo sapiens), sequence (P37231 whole entry, looked up): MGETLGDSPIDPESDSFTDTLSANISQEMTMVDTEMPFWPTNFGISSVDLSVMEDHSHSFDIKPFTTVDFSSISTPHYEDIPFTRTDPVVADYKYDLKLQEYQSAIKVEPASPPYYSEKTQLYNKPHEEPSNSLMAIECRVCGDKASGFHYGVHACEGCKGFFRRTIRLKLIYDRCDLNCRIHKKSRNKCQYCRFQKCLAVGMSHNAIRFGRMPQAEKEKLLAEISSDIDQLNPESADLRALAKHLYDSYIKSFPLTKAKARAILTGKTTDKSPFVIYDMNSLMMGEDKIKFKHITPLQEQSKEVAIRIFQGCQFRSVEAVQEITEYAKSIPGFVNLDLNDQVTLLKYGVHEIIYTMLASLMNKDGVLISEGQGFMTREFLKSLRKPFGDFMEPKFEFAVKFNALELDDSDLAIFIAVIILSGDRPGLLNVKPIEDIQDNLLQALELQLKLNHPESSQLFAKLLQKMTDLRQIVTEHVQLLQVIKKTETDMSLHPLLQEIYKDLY
Transcriptional activator Myb (Homo sapiens), sequence (P10242 whole entry, looked up): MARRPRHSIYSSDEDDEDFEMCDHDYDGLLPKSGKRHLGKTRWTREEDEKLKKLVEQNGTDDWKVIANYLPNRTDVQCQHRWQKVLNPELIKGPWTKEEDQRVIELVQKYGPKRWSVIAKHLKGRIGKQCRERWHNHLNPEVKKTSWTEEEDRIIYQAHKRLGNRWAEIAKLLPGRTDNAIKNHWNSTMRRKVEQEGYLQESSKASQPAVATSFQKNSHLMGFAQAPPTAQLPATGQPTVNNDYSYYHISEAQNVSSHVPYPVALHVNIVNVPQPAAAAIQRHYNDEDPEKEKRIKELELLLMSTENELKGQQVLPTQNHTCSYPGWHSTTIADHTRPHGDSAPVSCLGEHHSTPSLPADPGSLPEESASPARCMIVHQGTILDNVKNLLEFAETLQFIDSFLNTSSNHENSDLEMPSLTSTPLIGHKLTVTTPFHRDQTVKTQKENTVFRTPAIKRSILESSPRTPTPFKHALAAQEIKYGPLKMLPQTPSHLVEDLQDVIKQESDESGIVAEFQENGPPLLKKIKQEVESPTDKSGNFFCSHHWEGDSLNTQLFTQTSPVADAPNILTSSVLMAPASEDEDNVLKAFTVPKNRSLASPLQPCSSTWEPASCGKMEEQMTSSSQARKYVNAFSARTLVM
Myc proto-oncogene protein (Homo sapiens), sequence (P01106 whole entry, looked up): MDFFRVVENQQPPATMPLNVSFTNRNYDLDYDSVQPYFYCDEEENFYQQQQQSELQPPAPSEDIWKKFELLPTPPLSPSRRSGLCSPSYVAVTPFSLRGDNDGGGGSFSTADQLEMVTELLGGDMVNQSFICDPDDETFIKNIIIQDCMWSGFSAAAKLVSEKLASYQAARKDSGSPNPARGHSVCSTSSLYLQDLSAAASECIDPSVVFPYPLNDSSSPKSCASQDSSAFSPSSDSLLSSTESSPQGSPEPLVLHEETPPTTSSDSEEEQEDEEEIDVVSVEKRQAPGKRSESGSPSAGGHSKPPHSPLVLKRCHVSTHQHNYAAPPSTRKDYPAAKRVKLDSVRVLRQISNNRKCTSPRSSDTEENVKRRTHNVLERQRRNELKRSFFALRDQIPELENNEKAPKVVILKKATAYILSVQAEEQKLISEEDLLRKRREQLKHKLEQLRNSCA
Retinoic acid receptor alpha (Homo sapiens), sequence (P10276 whole entry, looked up, the tested form may be a part): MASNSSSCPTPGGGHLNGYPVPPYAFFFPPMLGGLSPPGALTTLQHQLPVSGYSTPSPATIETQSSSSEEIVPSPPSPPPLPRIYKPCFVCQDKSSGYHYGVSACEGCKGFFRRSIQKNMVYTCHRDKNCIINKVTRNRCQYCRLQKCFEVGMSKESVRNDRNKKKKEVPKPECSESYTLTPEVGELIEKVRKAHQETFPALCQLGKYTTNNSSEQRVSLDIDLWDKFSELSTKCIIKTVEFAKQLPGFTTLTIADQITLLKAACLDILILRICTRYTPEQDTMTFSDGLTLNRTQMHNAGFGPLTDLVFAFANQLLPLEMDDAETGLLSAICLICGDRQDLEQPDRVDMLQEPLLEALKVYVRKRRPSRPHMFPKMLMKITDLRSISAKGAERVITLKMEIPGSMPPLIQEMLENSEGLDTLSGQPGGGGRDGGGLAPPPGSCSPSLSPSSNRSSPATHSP

`COP(=O)(CCC(=O)NCO)OC`: the compound was called inactive in assay [1], in [2], in [3], in [4], in assay [5] and in assay [6]. Moreover, the compound was classed as inactive in assay [7], in [8], in assay [9], in assay [10], in [11] and in [12]. Also, the result in assay [13], in assay [14] and in assay [15] was inactive. Also, the AC50 (in general, the midpoint of the concentration-response curve, whichever way the signal moves) in [11] was 150 nM (active).

For the compound `CO/N=C(/C(=O)OC)c1ccccc1COc1ccccc1C`, the compound was classed as inactive in assay [1], in assay [2], in assay [3], in assay [4], in [5] and in assay [16]. The compound was called inactive in assay [12], in assay [17] and in assay [19]. The AC50 in [6] was 3.96 µM (active); in [7], 21.9 µM (active); in assay [18] it was 4.28 µM (active).

For the compound `C=CC(=O)OCC(F)(F)C(F)F`, the result in [1], in [2], in assay [3], in assay [4], in assay [7] and in assay [8] was inactive. The outcome in [9], in assay [20], in [13], in [18] and in assay [19] was inactive. The AC50 in [5] was 76 µM (active); in assay [6], 50.3 µM (active); in assay [8] it was 24.6 µM (active); in [10], 35.5 µM (active) and 37 µM (active); in assay [11] it was 30 µM (active) and 21 µM (active); in [14] it was 30 µM (active) and 36 µM (active). Further, the AC50 in assay [15] is 3.8 µM (active).

As for `CCCCC(CC)COC(=O)c1c(Br)c(Br)c(Br)c(Br)c1C(=O)OCC(CC)CCCC` (stereo unspecified), the result in assay [1], in assay [2], in [3], in assay [4], in [5] and in [6] was inactive. The result in assay [7], in assay [8], in [9], in assay [10], in assay [11] and in assay [20] was inactive. For the same compound, the call in [12], in assay [13], in [14], in assay [15] and in assay [18] was inactive.

On to `NC(=O)C(F)(F)C(F)(F)F`, for which the compound was called inactive in assay [1], in assay [2], in assay [3], in [4], in assay [5] and in assay [6]. Further, the compound was classed as inactive in assay [7], in assay [16], in assay [8], in assay [9], in assay [10] and in [11]. Also, the call in assay [20], in assay [12], in assay [13], in assay [17], in [14] and in assay [15] was inactive. For the same compound, the call in assay [18] was inactive.

`FC(F)(F)c1ccc(Cl)cc1`: the compound was called inactive in assay [1], in assay [2], in assay [3], in assay [4], in [5] and in assay [6]. In addition, the compound was called inactive in [7], in assay [16], in assay [12], in [15] and in assay [18].

Take `C/C(=N\NC(=O)Nc1cc(F)cc(F)c1)c1ncccc1C(=O)O`: the outcome in assay [1], in assay [2], in assay [3], in [4], in assay [5] and in assay [6] was inactive. Besides, the compound was classed as inactive in assay [7], in assay [16], in assay [20], in [15] and in [18].

In the case of `c1nc[nH]n1`, the outcome in assay [1], in assay [2], in assay [3], in [4], in assay [5] and in [6] was inactive. Besides, the compound was called inactive in assay [7], in assay [16], in assay [8], in assay [9], in assay [10] and in assay [11]. Besides, the result in assay [20], in [13], in [14], in assay [15] and in assay [18] was inactive.
